From PubChem BioAssay
KCNQ2 enhance: KCNQ2 (rat) channel potentiation. CHO-K1 KCNQ2, FluxOR thallium flux fluorescence; active compounds read high. B-score at 10 µM. 310,000 compounds, 0.54% hits;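 active = fluorescence ratio B-score at least 3 SD of library B-scores, with initial fluorescence B-score within 3 of them, cut at about 5.3 in these data; same plate scores as AID 2156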;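 also: B-score of peak minus minimum over baseline fluorescence ratio after K+ and Tl+ stimulus; positive B-score means potentiation of KCNQ2 with more thallium influx and brighter signal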
KCNQ2 block: blocks the rat KCNQ2 potassium channel; O88943; CHO-K1 KCNQ2, FluxOR thallium flux, 20 min; active compounds read low; B-score at 10 µM; 310,000 compounds, 1.1% hits;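 active = fluorescence ratio B-score at most minus 3 library SDs, with starting brightness B-score within 2 library SDs, cut at about -5.5 in these data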
Kir21 conf inh: confirmation of mouse Kir2.1 potassium channel inhibitors; shares compounds with KCNQ2 enhance; Kir2.1-expressing cells, FluxOR thallium flux fluorescence; active compounds read low; Tl flux remaining, % of negative control (active compounds read low), % at 10 µM; 2,300 compounds, 41% hits; AID 2032;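 active = Primary-screen hit whose thallium flux fell at least 3 control SD below untreated wells in both duplicates, with normal baseline fluorescence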;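 also: 0% = blank wells without stimulus and 100% = stimulated no-compound controls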
Target sequence (P35561 whole entry, looked up): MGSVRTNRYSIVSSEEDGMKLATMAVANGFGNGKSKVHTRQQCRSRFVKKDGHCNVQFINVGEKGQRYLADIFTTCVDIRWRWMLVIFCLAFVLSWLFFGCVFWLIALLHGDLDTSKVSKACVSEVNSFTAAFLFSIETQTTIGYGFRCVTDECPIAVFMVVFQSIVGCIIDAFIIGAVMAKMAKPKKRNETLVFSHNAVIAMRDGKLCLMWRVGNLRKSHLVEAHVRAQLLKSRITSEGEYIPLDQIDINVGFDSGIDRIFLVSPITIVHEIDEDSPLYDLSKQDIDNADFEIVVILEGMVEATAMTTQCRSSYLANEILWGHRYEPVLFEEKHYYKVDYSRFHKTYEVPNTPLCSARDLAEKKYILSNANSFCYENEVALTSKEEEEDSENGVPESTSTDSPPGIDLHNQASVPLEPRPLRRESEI
HEK293 Tl flux: counter-screen for Kir2.1 inhibitors: effect in parental HEK293 cells; shares compounds with KCNQ2 enhance; FluxOR thallium flux fluorescence; 0% = unstimulated blank wells; FluxOR signal as % of negative control (100 = no effect), % at 10 µM; 2,300 compounds, 19% hits;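 active = dye signal at least 3 control SD above or below untreated wells in both duplicates, raw fluorescence within 3, either direction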;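 also: percent is based on the flux ratio of peak minus minimum fluorescence over baseline F0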
CHO-K1 ctr: parental CHO-K1 activity in KCNQ2 potentiator counter-screen; shares compounds with KCNQ2 enhance; parental CHO-K1 cells, FluxOR thallium flux fluorescence; zero = vehicle mean+3SD, 100% = vehicle-minus-blank window; activity increase over 3SD of controls, % at 10 µM; 1,200 compounds, 43% hits; AID 2282;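 active = signal rise of at least 3 SD above the untreated control mean, in both duplicate wells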;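 also: counter screen of KCNQ2 potentiator hits so any rise reflects channel-independent effects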
KCNQ1 sel pot: human KCNQ1 counter-target activity of KCNQ2 potentiators; 1,200 compounds, 28% hits; activation over 3SD threshold, % at 10 µM; CHO KCNQ1 stable, FluxOR thallium flux fluorescence; beyond 3SD, as % of vehicle-control signal; shares compounds with KCNQ2 enhance;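 active = fluorescence ratio rise of at least 3 SD of vehicle wells above their mean, in both replicate wells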;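 also: 0% = vehicle mean plus 3 SD and 100% = vehicle minus unstimulated blank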
KCNQ2 pot confirm: rat KCNQ2 channel potentiator confirmation; AID 2287; CHO-KCNQ2 cells, FluxOR thallium flux fluorescence; 1,200 compounds, 68% hits; potentiation, less the hit threshold, % at 10 µM; shares compounds with KCNQ2 enhance;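 active = fluorescence ratio rising 3 SD or more over the vehicle control mean in both replicates, plus primary screen hit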;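 also: peak minus minimum thallium fluorescence divided by baseline after K/Tl stimulus; 0% = vehicle mean plus 3 SD and 100% = vehicle minus unstimulated blank difference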
Kir2-1 sel: mouse Kir2.1 off-target activity of KCNQ2 potentiators; shares compounds with KCNQ2 enhance; HEK293 Kir2.1, FluxOR thallium flux fluorescence; activity over 3SD threshold, % at 10 µM; 1,200 compounds, 2% hits; AID 2345;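 active = fluorescence ratio rise of at least 3 SD above the vehicle-control mean, seen in both replicates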;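 also: 0% = vehicle mean plus 3 SD and 100% = vehicle minus no-stimulus blank window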
KCNQ2 W236L MoA: rat KCNQ2 W236L mutant potentiation by KCNQ2 potentiators | current increase over 3SD of negative controls (%), active compounds read high, % at 25 µM | shares compounds with KCNQ2 enhance | CHO KCNQ2-W236L, automated patch clamp current | 940 compounds, 10% hits | AID 2558;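 active = current increase at least 3 SD of the untreated controls above them in both duplicate recordings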
* hit, by the source's call; i = inactive; nt = no result shown. In the library only some 1.6% were active in any assay of this set; here they are far more common.

SMILES | KCNQ2 enhance | KCNQ2 block | Kir21 conf inh | HEK293 Tl flux | others
S=C(NCc1ccccc1)Nc1nccs1 | 8.97* | i | i | i | CHO-K1 ctr=26.0*;KCNQ1 sel pot=-18.3;KCNQ2 pot confirm=-19.1;Kir2-1 sel=-36.8
Cc1ccc(-c2cc(-c3n[nH]c(=S)o3)c3ccccc3n2)cc1 | 13.8* | i | i | 485.5%* | CHO-K1 ctr=47.4*;KCNQ1 sel pot=-12.2;KCNQ2 pot confirm=167.5*;Kir2-1 sel=-5.7;KCNQ2 W236L MoA=i
COc1ccc2nc(N3C(=O)CNC3=S)sc2c1 | 0.42 | i | nt | nt
CN1CCN(CC#CC(C)(O)C2CC3C=CC2C3)CC1 (centres undefined) | 5.38* | i | i | i | CHO-K1 ctr=-3.2;KCNQ1 sel pot=-39.2;KCNQ2 pot confirm=-9.8;Kir2-1 sel=-36.8
O=C1NC(=S)SC1=C1CCCCCC1 | 23.1* | i | i | 357.0%* | CHO-K1 ctr=39.5*;KCNQ1 sel pot=7.2*;KCNQ2 pot confirm=57.2*;Kir2-1 sel=-25.8;KCNQ2 W236L MoA=i
COc1ccc(-c2cc(C(=O)NCC(c3ccccc3)N(C)C)c3ccccc3n2)cc1OC (centres undefined) | nt | i | nt | nt
COc1ccc(CCNCc2c(OC)ccc3ccccc23)cc1OC | 0.43 | i | nt | nt
Cc1ccc(NC(=O)CN2CCN(CCN=CC3=C(O)CC(c4ccc(C)cc4)CC3=O)CC2)cc1 (centres undefined) | nt | i | nt | nt
COC(=O)CNC(=O)COC(=O)c1ccc(Cl)nc1 | nt | i | nt | nt
Cc1ccc(S(=O)(=O)Nc2c(Cl)c(Cl)c(O)c3ccccc23)cc1 | 6.4* | i | i | i | CHO-K1 ctr=-9.1;KCNQ1 sel pot=67.8*;KCNQ2 pot confirm=-10.9;Kir2-1 sel=-45.2;KCNQ2 W236L MoA=i
CCN(CC(=O)Nc1ccc(S(=O)(=O)N2CCCCC2)cc1)Cc1ccccc1 | nt | i | nt | nt
CCOc1ccc(OCC(O)CNC2CCN(Cc3ccccc3)CC2)cc1 (centres undefined) | 0.8 | i | nt | nt
CCOC(=O)C1(Cc2ccccc2)CCCN(C2CCCC2)C1 (centres undefined) | nt | i | nt | nt
CCSc1nnc(NC(=O)c2nc(S(=O)(=O)Cc3ccc(F)cc3)ncc2Cl)s1 | 10.3* | i | nt | nt | CHO-K1 ctr=-21.3;KCNQ1 sel pot=-15.7;KCNQ2 pot confirm=49.2*;Kir2-1 sel=-65.1;KCNQ2 W236L MoA=11.3%*
O=[N+]([O-])c1ccccc1NC1CCN(Cc2ccccc2)CC1 | 0.74 | i | 33.0%* | i
CCCCN(Cc1ccco1)C(=O)C1CCCN(c2ncnc3c2nc2n3CCCCC2)C1 (centres undefined) | nt | i | nt | nt
O=C(CSc1ccc2ccccc2n1)N1CCC(c2noc3ccc(F)cc23)CC1 | nt | i | nt | nt
CN(NS(=O)(=O)c1ccc(Cl)cc1)c1ncc(C(F)(F)F)cc1Cl | 3.35 | i | 57.5%* | i
COc1ccc(CCNC(=O)c2nn(C)c3c2CS(=O)(=O)c2ccccc2-3)c(OC)c1 | nt | i | nt | nt
COc1cc(-c2nnc(SCc3c(F)cccc3Cl)o2)cc(OC)c1OC | nt | i | nt | nt
CN(CC(=O)Nc1ccccc1Cl)C(=O)CSc1nncn1C | 0.5 | i | nt | nt
Cc1ccc(CNCCCSc2nc(C)cc(C)n2)cc1 | nt | i | nt | nt
COc1ccc(/C=C(/NC(=O)c2ccco2)C(=O)NCc2ccco2)cc1OC | 1.09 | i | nt | nt
COc1ccc(-c2cnc(SCC(=O)Nc3cc(C)on3)n2Cc2ccco2)cc1 | nt | i | nt | nt
CC12CCC(=O)N1C(C(=O)Nc1nc3ccc(S(C)(=O)=O)cc3s1)CS2 (centres undefined) | 0.59 | i | nt | nt
SMILES | KCNQ2 enhance | KCNQ2 block | Kir21 conf inh | HEK293 Tl flux | others
O=C(N/N=C/c1ccccn1)c1cc(C2CC2)nc2ccccc12 | nt | i | nt | nt
COc1ccc(C(=O)Nc2ccc(OCC(=O)N3CCOCC3)cc2)c(OC)c1OC | nt | i | nt | nt
Cc1c(C(=O)N2CCCCC2)c(S(=O)(=O)NCCc2ccc(Cl)cc2)c(C)n1C | 0.38 | i | nt | nt
CC(C)c1onc(C(=O)N2CCN(Cc3ccccc3)CC2)c1[N+](=O)[O-] | nt | i | nt | nt
Cc1ccc(C)c(CSc2ccc3nnc(-c4ccccn4)n3n2)c1 | 1.71 | i | nt | nt
O=c1c2cc(Br)ccc2nc(-c2ccc([N+](=O)[O-])cc2)n1O | 9.81* | i | i | 383.0%* | CHO-K1 ctr=-3.7;KCNQ1 sel pot=64.6*;KCNQ2 pot confirm=50.6*;Kir2-1 sel=-19.3;KCNQ2 W236L MoA=i
Cc1nc(N2CCN(Cc3ccccc3)CC2)nc2c1C(=O)CC(C)C2 (centres undefined) | nt | i | 65.0%* | i
COc1ccc(/C=C(/NC(=O)/C=C/c2ccccc2)C(=O)NCCCCCC(=O)O)cc1 | 0.54 | i | nt | nt
O=C(/C=C/c1cccc(Br)c1)NC1CCN(Cc2ccccc2)CC1 | nt | i | 39.0%* | i
COc1ccccc1NC(=O)Nc1nn(C)c2cccc(OC)c12 | nt | i | nt | nt
COc1cccc(NC(=O)C2CCOC2=O)c1 (centres undefined) | 0.97 | i | nt | nt
O=C(c1ccco1)N1CCN(CC(O)COc2ccc3oc4ccccc4c3c2)CC1 (centres undefined) | 4.96 | i | nt | nt
O=C(Cn1c(CO)nc2ccccc21)Nc1ccccc1Cl | 0.1 | i | i | i
OC(CNCc1ccccc1F)COc1cccc2ccccc12 (centres undefined) | nt | i | 72.5%* | i
COc1ccc(CCN2CCC(Nc3nc4ccccc4n3Cc3ccc(F)cc3)CC2)cc1 | nt | i | i | i
NC1=NC[C@H](Cc2ccccc2)N1CCCCC1CCCCC1 | nt | i | 32.0%* | i
O=C(O)CCC(=O)Nc1nc2nccc(-c3ccccc3)n2n1 | 0.02 | i | nt | nt
Fc1ccc(N2CCN(Cc3c[nH]c4ccccc34)CC2)cc1 | 0.09 | i | 19.0%* | i
O=S(=O)(Cc1ncc(C(F)(F)F)cc1Cl)c1ccccc1 | nt | i | nt | nt
CCOc1ccc(NC(=S)NNC(=O)CC(C)O)cc1 (centres undefined) | nt | i | nt | nt
CC1c2ccsc2CCN1S(=O)(=O)c1cccs1 (centres undefined) | nt | i | 57.0%* | i
Cc1ccc(NC(=O)c2ccc(Cn3cc(Cl)cn3)o2)c(C)c1 | nt | i | 25.5%* | i
Cc1ccc(CC(CC(=O)O)C(=O)NCc2ccccc2)cc1 (centres undefined) | nt | i | nt | nt
O=C(CCC(=O)c1ccccc1)Nc1ccc(C(=O)O)cc1 | 1.89 | i | nt | nt
COc1ccc2c(c1)C(=NNc1ccc(C(=O)O)cc1)c1cc(OC)ccc1-2 | 7.55* | i | i | i | CHO-K1 ctr=-15.1;KCNQ1 sel pot=-17.0;KCNQ2 pot confirm=-17.6;Kir2-1 sel=-30.7
SMILES | KCNQ2 enhance | KCNQ2 block | Kir21 conf inh | HEK293 Tl flux | others
CC(C)c1nc(N2CCN(C(=O)c3ccccc3)CC2)c(C#N)c2c1COC(C)(C)C2 | nt | i | nt | nt
C=CCN1C(=O)C(CC(=O)NCC)SC1=Nc1ccccc1OC (centres undefined) | 0.45 | i | nt | nt
CC(C(=O)NCCCc1ccccc1)n1cccc1C(=O)c1ccccc1 (centres undefined) | nt | i | 64.5%* | i
COc1ccc(NC(C)C(=O)N/N=C/c2ccccc2OCc2cccc(Br)c2)cc1 (centres undefined) | nt | i | nt | nt
Cc1ccc(C(=O)Nc2ccnc(-c3cccnc3)n2)cc1 | 0.05 | i | nt | nt
CSCC[C@H](NC(=O)[C@@H]1CSC2c3ccccc3C(=O)N21)C(=O)N1CCC[C@H]1CO (some centres undefined) | nt | i | nt | nt
